Measured values as given in the supplement of paper PMC6411743.
± gives the standard deviation of the averaged measurements. Targets with the largest changes are over-represented here; the source holds about 5,400 in all.

Compound: Nc1nc2c(ncn2[C@@H]2O[C@H](COP(=O)(O)OP(=O)(O)OP(=O)(O)O)[C@@H](O)[C@H]2O)c(=O)[nH]1 [guanosine triphosphate]
Assay: NP40-soluble protein abundance relative to vehicle (solubility fold change) (ratio); higher = more soluble protein in presence of GTP
Summary of the method: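 Crude Jurkat lysate, prepared by Dounce homogenisation, was exposed to eight concentrations from 0.1 to 10 mM for 10 min at room temperature and then 3 min at 37 °C. Solubilisation used 0.8% NP40 with benzonase for 60 min at 4 °C, followed by ultracentrifugation and TMT labelling of the supernatant for LC-MS/MS. After vsn normalisation of intensities, each value is the fold change against the detergent-processed vehicle within each replicate, across three independent experiments.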

UniProt P78563, sequence (P78563 whole entry): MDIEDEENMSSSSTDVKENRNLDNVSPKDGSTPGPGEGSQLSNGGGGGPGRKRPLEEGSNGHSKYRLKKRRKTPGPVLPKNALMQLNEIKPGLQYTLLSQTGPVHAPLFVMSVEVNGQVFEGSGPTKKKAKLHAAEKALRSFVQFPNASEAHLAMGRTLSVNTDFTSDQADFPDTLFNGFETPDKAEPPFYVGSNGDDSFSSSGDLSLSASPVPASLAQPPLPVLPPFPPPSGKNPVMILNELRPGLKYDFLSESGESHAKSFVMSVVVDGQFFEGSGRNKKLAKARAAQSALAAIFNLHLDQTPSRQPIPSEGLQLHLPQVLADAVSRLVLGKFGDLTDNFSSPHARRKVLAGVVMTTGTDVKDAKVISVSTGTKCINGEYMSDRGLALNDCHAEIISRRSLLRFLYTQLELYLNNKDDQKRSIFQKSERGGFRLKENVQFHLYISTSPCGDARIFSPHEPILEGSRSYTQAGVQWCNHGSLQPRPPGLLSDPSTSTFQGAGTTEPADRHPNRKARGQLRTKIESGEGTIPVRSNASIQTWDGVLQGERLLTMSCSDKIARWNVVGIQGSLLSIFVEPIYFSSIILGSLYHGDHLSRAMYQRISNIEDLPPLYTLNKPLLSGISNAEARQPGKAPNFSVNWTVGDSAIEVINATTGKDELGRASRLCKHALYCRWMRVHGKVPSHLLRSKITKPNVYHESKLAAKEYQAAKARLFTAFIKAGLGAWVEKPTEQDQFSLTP
UniProt P61981, sequence (P61981 whole entry): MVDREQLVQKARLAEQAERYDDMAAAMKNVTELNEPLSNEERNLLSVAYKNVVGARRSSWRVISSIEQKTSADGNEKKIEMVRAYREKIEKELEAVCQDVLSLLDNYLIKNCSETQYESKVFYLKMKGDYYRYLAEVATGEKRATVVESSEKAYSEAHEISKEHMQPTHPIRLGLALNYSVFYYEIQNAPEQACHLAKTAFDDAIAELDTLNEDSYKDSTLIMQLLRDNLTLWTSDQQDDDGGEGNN
UniProt Q8IZ81, sequence (Q8IZ81 whole entry, one chain of several): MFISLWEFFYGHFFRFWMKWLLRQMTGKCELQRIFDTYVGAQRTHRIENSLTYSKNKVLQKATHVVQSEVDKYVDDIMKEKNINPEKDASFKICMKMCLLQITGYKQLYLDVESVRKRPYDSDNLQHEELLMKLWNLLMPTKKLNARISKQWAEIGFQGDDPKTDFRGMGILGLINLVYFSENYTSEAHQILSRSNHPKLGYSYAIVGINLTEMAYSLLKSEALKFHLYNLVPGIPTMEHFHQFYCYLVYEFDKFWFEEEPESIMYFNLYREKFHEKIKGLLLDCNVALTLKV
UniProt P62136, sequence (P62136 whole entry): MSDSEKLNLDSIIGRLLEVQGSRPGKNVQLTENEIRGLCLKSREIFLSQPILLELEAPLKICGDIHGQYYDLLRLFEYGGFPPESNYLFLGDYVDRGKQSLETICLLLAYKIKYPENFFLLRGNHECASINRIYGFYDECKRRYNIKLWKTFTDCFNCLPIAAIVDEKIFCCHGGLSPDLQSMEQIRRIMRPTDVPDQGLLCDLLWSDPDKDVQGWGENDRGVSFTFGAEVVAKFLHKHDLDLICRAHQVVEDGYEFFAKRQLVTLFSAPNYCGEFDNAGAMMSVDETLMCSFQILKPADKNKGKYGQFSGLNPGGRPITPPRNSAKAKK
UniProt Q04721, sequence (Q04721 whole entry): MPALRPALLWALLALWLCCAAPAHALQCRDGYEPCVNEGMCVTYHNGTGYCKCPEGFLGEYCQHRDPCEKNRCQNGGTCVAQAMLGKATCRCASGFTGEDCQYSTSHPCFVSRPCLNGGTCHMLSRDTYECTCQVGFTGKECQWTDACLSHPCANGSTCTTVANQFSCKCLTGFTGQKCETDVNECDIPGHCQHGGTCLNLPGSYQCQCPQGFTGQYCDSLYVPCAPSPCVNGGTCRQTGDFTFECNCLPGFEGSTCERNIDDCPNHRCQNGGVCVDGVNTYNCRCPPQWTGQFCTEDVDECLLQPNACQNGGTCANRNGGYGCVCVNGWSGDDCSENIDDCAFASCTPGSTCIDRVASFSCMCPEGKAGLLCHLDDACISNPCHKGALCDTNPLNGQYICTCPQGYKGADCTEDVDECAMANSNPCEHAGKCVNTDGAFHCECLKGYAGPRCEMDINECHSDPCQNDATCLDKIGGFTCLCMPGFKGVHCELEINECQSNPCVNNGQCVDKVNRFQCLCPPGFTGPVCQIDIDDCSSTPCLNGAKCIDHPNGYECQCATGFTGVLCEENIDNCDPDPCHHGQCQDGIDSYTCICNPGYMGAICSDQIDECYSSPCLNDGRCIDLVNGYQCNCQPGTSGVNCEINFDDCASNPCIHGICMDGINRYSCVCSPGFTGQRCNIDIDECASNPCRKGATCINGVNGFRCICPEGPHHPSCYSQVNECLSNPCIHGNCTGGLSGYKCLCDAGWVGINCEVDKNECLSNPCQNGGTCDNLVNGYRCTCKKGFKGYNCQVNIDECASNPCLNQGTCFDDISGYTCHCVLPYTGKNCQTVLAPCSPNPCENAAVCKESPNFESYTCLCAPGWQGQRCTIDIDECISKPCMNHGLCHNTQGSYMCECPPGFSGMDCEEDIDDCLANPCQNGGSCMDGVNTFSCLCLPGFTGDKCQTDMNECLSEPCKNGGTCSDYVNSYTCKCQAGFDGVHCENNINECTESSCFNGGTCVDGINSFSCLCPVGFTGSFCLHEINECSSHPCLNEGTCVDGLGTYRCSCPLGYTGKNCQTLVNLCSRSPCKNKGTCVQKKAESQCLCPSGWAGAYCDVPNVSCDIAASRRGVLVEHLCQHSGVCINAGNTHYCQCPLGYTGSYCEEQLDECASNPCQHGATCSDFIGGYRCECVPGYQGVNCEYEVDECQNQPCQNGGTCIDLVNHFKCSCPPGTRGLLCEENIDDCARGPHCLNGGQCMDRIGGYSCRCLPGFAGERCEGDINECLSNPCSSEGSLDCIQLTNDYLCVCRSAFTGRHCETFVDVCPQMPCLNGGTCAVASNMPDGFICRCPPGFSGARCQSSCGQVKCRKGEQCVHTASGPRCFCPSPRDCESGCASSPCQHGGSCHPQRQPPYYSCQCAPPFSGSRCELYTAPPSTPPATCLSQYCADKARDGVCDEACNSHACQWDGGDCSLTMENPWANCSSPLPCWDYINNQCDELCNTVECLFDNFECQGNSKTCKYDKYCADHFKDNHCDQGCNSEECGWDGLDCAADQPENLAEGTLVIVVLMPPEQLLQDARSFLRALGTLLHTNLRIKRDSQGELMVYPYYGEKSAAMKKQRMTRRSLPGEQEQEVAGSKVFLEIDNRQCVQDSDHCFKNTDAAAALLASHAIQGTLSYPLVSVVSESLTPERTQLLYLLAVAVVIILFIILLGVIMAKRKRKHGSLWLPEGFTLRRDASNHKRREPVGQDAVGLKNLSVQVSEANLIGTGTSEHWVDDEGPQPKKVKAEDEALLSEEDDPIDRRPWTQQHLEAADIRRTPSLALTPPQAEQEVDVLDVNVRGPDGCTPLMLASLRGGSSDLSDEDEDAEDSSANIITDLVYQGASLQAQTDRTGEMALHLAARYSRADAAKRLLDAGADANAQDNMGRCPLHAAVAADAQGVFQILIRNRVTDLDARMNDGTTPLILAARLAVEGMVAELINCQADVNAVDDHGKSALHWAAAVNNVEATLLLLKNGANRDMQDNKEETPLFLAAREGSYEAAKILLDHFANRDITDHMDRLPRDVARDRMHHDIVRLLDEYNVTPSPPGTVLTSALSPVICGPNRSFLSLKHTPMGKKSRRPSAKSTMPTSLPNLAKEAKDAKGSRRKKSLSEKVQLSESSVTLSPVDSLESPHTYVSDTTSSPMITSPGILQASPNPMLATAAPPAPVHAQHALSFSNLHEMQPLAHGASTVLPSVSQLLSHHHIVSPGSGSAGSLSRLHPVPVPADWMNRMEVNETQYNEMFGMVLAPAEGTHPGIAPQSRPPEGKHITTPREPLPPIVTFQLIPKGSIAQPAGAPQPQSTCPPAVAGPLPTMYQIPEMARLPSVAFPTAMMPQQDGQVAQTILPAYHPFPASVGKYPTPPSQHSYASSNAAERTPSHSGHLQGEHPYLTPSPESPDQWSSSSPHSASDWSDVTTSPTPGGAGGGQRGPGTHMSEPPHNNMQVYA
UniProt Q68D91, sequence (Q68D91 whole entry): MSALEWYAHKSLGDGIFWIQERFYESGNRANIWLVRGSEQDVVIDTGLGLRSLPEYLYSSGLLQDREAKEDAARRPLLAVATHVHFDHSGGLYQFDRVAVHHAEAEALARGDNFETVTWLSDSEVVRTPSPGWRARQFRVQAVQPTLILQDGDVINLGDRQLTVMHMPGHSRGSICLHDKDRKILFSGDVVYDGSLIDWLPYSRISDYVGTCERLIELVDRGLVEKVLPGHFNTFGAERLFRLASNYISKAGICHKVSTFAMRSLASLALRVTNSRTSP
UniProt Q86Y37, sequence (Q86Y37 whole entry): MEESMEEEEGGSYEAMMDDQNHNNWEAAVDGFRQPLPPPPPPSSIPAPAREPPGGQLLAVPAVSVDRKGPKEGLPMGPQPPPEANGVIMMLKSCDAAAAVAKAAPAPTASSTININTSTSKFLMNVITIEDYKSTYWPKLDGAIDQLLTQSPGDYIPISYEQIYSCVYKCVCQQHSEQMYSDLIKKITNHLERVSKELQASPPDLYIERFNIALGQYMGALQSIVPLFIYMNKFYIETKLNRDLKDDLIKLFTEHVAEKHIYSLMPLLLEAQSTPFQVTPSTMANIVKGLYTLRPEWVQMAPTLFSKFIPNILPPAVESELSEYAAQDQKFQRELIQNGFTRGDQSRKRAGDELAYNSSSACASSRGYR
UniProt Q8NCW5, sequence (Q8NCW5 whole entry): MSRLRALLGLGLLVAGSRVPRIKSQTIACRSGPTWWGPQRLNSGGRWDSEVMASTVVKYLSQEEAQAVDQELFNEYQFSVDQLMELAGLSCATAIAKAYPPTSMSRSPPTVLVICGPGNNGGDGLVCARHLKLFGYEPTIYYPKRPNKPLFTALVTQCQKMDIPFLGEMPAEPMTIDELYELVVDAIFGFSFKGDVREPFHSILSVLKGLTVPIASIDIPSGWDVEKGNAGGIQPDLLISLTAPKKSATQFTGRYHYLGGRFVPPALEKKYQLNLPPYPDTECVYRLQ

Target	NP40-soluble protein abundance (concentration: 0.1mM)	NP40-soluble protein abundance (concentration: 0.5mM)	NP40-soluble protein abundance (concentration: 1mM)	NP40-soluble protein abundance (concentration: 2mM)	NP40-soluble protein abundance (concentration: 4mM)	NP40-soluble protein abundance (concentration: 6mM)	NP40-soluble protein abundance (concentration: 8mM)	NP40-soluble protein abundance (concentration: 10mM)
UniProt P61981	0.845 ± 0.11	0.811 ± 0.067	1.01 ± 0.14	0.987 ± 0.076	0.942 ± 0.075	0.968 ± 0.12	0.912 ± 0.15	1.05 ± 0.16
UniProt Q8N766|Q8N766-2|Q8N766-3|Q8N766-4	1.01 ± 0.055	1.03 ± 0.1	0.938 ± 0.046	0.964 ± 0.12	0.951 ± 0.098	0.926 ± 0.093	0.901 ± 0.015	0.897 ± 0.063
UniProt Q7L5D6|Q7L5D6-2	1.03 ± 0.056	0.98 ± 0.091	0.94 ± 0.047	0.975 ± 0.11	0.963 ± 0.12	0.986 ± 0.1	0.868 ± 0.053	0.887 ± 0.12
P62158 (UniProt P0DP23)	0.715 ± 0.11	0.763 ± 0.14	0.991 ± 0.17	1.12 ± 0.19	1.09 ± 0.21	1.15 ± 0.24	0.939 ± 0.14	1.14 ± 0.11
HNRNPA0 (UniProt Q13151)	0.975 ± 0.038	1 ± 0.024	1 ± 0.038	0.989 ± 0.05	0.967 ± 0.035	1 ± 0.046	1.01 ± 0.052	0.986 ± 0.058
UniProt P78563|P78563-2|P78563-3|P78563-4|P78563-5|P78563-6	1.05 ± 0.12	1.03 ± 0.13	1.007 ± 0.0033	1.07 ± 0.053	1.11 ± 0.044	1.16 ± 0.062	1.15 ± 0.031	1.16 ± 0.1
UniProt P63092-2|P63092-3|P63092|P63092-4	0.973 ± 0.013	0.9607 ± 0.0034	0.922 ± 0.025	0.91 ± 0.024	0.882 ± 0.043	0.882 ± 0.038	0.873 ± 0.026	0.847 ± 0.031
DHX9 (UniProt Q08211)	1.03 ± 0.088	1.13 ± 0.16	1.06 ± 0.17	1.2 ± 0.26	1.32 ± 0.28	1.49 ± 0.37	1.52 ± 0.3	1.64 ± 0.33
METTL3 (UniProt Q86U44)	0.967 ± 0.058	1.01 ± 0.061	0.969 ± 0.062	0.948 ± 0.076	0.911 ± 0.06	0.932 ± 0.058	0.92 ± 0.085	0.931 ± 0.063
MDC1 (UniProt Q14676)	1.1 ± 0.024	1.14 ± 0.042	1.23 ± 0.053	1.41 ± 0.11	1.66 ± 0.17	1.77 ± 0.21	1.86 ± 0.29	1.92 ± 0.36
PPP1CA (UniProt P62136)	0.894 ± 0.12	0.92 ± 0.12	0.861 ± 0.081	0.834 ± 0.072	0.855 ± 0.083	0.853 ± 0.056	0.837 ± 0.098	0.828 ± 0.092
NANP (UniProt Q8TBE9)	1.07 ± 0.15	0.981 ± 0.11	0.954 ± 0.14	0.982 ± 0.16	0.904 ± 0.12	0.877 ± 0.14	0.891 ± 0.2	0.861 ± 0.15
UniProt P62995|P62995-3	1.08 ± 0.077	1.36 ± 0.24	1.64 ± 0.54	1.73 ± 0.47	1.61 ± 0.64	1.54 ± 0.58	1.54 ± 0.62	1.41 ± 0.64
UniProt P62879	0.978 ± 0.035	1.01 ± 0.064	0.917 ± 0.031	0.947 ± 0.074	0.924 ± 0.05	0.937 ± 0.054	0.913 ± 0.048	0.893 ± 0.09
SLC25A24 (UniProt Q6NUK1)	0.934 ± 0.055	0.93 ± 0.033	0.857 ± 0.039	0.854 ± 0.014	0.837 ± 0.026	0.845 ± 0.024	0.809 ± 0.061	0.817 ± 0.057
NOTCH2 (UniProt Q04721)	0.991 ± 0.023	1.03 ± 0.042	1.086 ± 0.0064	1.12 ± 0.069	0.967 ± 0.22	1.08 ± 0.23	1.08 ± 0.028	1.06 ± 0.08
UniProt Q86W42|Q86W42-2	1.21 ± 0.14	1.35 ± 0.28	1.46 ± 0.27	1.87 ± 0.52	2.27 ± 0.61	2.29 ± 0.68	2.26 ± 0.54	2.31 ± 0.65
MBLAC2 (UniProt Q68D91)	1.09 ± 0.12	1.03 ± 0.1	1 ± 0.11	1.02 ± 0.13	1.01 ± 0.11	0.941 ± 0.13	0.952 ± 0.097	0.929 ± 0.14
UniProt Q02447-3	0.995 ± 0.021	1 ± 0.078	1.01 ± 0.033	0.984 ± 0.067	0.983 ± 0.049	1.01 ± 0.084	1.08 ± 0.055	1.05 ± 0.016
UniProt Q13325|Q13325-2	1.06 ± 0.044	1.05 ± 0.061	0.989 ± 0.057	0.978 ± 0.05	0.952 ± 0.086	0.927 ± 0.049	0.906 ± 0.077	0.888 ± 0.13
UniProt Q86Y37|Q86Y37-4	0.963 ± 0.063	0.923 ± 0.074	0.9527 ± 0.0029	0.9274 ± 0.0067	0.907 ± 0.091	0.905 ± 0.048	0.87 ± 0.057	0.889 ± 0.054
UniProt Q53EL6|Q53EL6-2	0.992 ± 0.14	1.08 ± 0.18	1.12 ± 0.24	1.23 ± 0.34	1.45 ± 0.45	1.66 ± 0.47	1.81 ± 0.48	2.16 ± 0.58
UniProt P60228	1.09 ± 0.046	1.08 ± 0.061	1.05 ± 0.098	1.14 ± 0.17	1.32 ± 0.27	1.44 ± 0.33	1.58 ± 0.3	1.75 ± 0.38
UniProt Q86V81	0.939 ± 0.019	0.943 ± 0.079	1.12 ± 0.036	1.25 ± 0.097	1.5 ± 0.047	1.73 ± 0.054	1.95 ± 0.1	2.52 ± 0.13
UniProt Q7Z3B4|Q7Z3B4-3	1.02 ± 0.051	1 ± 0.021	1 ± 0.038	1.01 ± 0.032	1.06 ± 0.062	1.07 ± 0.065	1.12 ± 0.055	1.18 ± 0.092
UniProt Q8NCW5	0.907 ± 0.084	0.869 ± 0.041	0.991 ± 0.083	0.986 ± 0.055	0.967 ± 0.085	0.932 ± 0.08	0.895 ± 0.11	0.969 ± 0.1
AARS2 (UniProt Q5JTZ9)	1.13 ± 0.043	1.02 ± 0.046	0.989 ± 0.052	0.998 ± 0.059	0.98 ± 0.06	0.948 ± 0.04	0.925 ± 0.03	0.925 ± 0.045
UniProt Q8IW45|Q8IW45-2	1.01 ± 0.071	0.978 ± 0.074	0.985 ± 0.038	0.945 ± 0.021	0.969 ± 0.013	0.915 ± 0.045	0.954 ± 0.077	0.91 ± 0.035
UniProt Q8IZ81|D6RBS5	1.12 ± 0.15	1.15 ± 0.2	0.932 ± 0.066	0.934 ± 0.069	0.944 ± 0.063	0.877 ± 0.048	0.958 ± 0.13	0.802 ± 0.051
